IL1B secr inh – inhibitors of inflammasome signaling (IL-1 beta secretion). activity change, % at 57.5 µM. THP-1 LPS/ATP IL-1B secretion, AlphaLISA, 16 h; hits give low values. 360,000 tested, 4.7% active; in the data active means activity change below about -50%; inconclusive means mostly about -30% to -49%
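Secreted IL-1B measured by AlphaLISA bead assay after 16 h compound exposure of THP-1 cells; compounds (final up to 57.5 uM) added 1 h before LPS (250 ng/mL) and ATP (1.25 mM) stimulation; lower signal means less secretion.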
HT1080 IDH1KD tx – toxicity to HT-1080 IDH1 knockdown cells (counter line); HT-1080 IDH1 knockdown viability, ATP luminescence, 48 h; Potency, µM (series often up to 46.1 µM), inactives show at the highest dose activity, negative = toxicity, most hits filed as cytotoxic; 360,000 tested, 2% active; AID 686971;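 further: potency means the concentration at half of the fitted maximal effect; 0% = DMSO wells and -100% = cell-free medium wells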
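IDH1KD HT-1080 cells, 750/well, RPMI + 5% FBS; compound pinned after 2 h settling; 48 h, 37 °C; CellTiter-Glo luminescence; % activity normalised to DMSO and no-cell wells; curves fitted, classed by r2 and efficacy.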
HT1080-NT tox – kills 2HG-producing HT-1080-NT fibrosarcoma cells. HT-1080-NT fibrosarcoma viability, CellTiter-Glo ATP luminescence, 48 h. Potency, µM (top dose mostly 46.1 µM), for inactives: at the top dose activity, negative = less viability, most hits filed as cytotoxic. 360,000 tested, 1.6% active. AID 686970;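 further: NT is the 2HG producing partner of a matched IDH1 knockdown line; potency means the concentration at half of the fitted maximal effect; 0% = DMSO-treated cells and -100% = media-only wells without cells; nearly all actives have a fitted effect of over 55% in size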
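HT-1080-NT fibrosarcoma cells (2HG-overproducing), 750 cells/well in RPMI with 5% FBS, dosed after 2 h and incubated 48 h at 37C. CellTiter-Glo luminescence normalized to DMSO and no-cell wells; concentration-response curves fitted and classed.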
ELG1 repair inh – ELG1-dependent DNA repair inhibition | HEK293T ELG1-luciferase reporter, luminescence, 16 h; DNA damage induced by 5-fluorouridine | Potency, µM (highest dose often 46.1 µM), without a hit: at the highest dose activity change, negative = inhibition, most hits filed as inhibitors | 330,000 tested, 2.3% active | AID 504467; further: potency means the concentration at half of the fitted maximal effect; nearly all actives have a fitted effect of over 55% in size
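5-Fluorouridine DNA damage + compound/DMSO, 2,000 cells/well, 16 h, 37 °C/5% CO2. ONE-Glo, 30 min RT, luminescence. Readout = decrease in reporter signal.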
DT40 TDP1 no CPT – qHTS for Inhibitors of human tyrosyl-DNA phosphodiesterase 1 (TDP1): qHTS in cells in absence of CPT | DT40 Tdp1-/- hTDP1 cells, no CPT, ATP luminescence, 48 h | Potency, µM (highest dose often 46.2 µM), for inactives: top-dose activity change, negative = growth inhibition, most hits filed as inhibitors | 420,000 tested, 15% active | AID 686978, 2013; further: potency means the concentration at half of the fitted maximal effect; nearly all actives have a fitted effect of over 55% in size
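Chicken DT40 Tdp1-/- cells complemented with human TDP1, screened without camptothecin (DMSO vehicle only), 400 cells/well. Compounds pin-transferred, cells incubated at 37 °C for at least 48 hr. Growth read as ATP-dependent luminescence (CellTiter-Glo, 30 min at RT).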
TDP1 cell CPT – DT40-hTDP1 cell growth loss with CPT; chicken DT40 Tdp1-/-;hTDP1 cells + 20 nM CPT, ATP luminescence, 48 h; Potency, µM (series often up to 46.2 µM), for inactives: at the top dose activity change, negative = growth inhibition, hits mostly inhibitors; 420,000 tested, 12% active; AID 686979; further: potency means the concentration at half of the fitted maximal effect; nearly all actives have a fitted effect of over 55% in size
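Cell growth measured by CellTiter-Glo luminescence after a minimum 48 h, 37 C compound exposure with 20 nM CPT in Tdp1-knockout DT40 cells stably expressing hTDP1, seeded 400/well; qHTS titration format.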
* marks the source's active call; other numbers are inactive results; [ ] = remark or other dose. Rows were chosen to be rich in hits. Some 19% of all compounds tested hit in one or more screens of this group. Unless noted, the call rests on the fitted dose curve; in most records, active means well fitted curve in the direction sought with a large enough effect; inconclusive means small, poorly fitted or top-dose-only effect, or another doubt; inactive means no such curve, though single readings can be large; an effect the other way counts as inactive or inconclusive. Unless noted, on the % scale 0 is the no-effect control and ±100 the full control effect.

c1ccc2c(-c3ccc(OCCN4CCCCC4)cc3)c(-c3ccsc3)sc2c1 was read as IL1B secr inh -4, HT1080 IDH1KD tx -3%, HT1080-NT tox -2%, ELG1 repair inh -3%, DT40 TDP1 no CPT 16µM* and TDP1 cell CPT 16µM*.
`N=c1c(C(=O)NCC2CCCO2)cc2c(=O)n3ccccc3nc2n1Cc1cccnc1` (configuration not stated) gave IL1B secr inh 0, HT1080 IDH1KD tx 2%, HT1080-NT tox 3%, ELG1 repair inh -3%, DT40 TDP1 no CPT -8% and TDP1 cell CPT 3%.
COCC(=O)c1[nH]c2ccccc2c1C was read as IL1B secr inh 17, HT1080 IDH1KD tx 1%, HT1080-NT tox -6%, ELG1 repair inh 5%, DT40 TDP1 no CPT inconclusive and TDP1 cell CPT 26µM*.
CCOC(=O)c1cccc(Nc2nc(C)cc(C)n2)c1 was read as IL1B secr inh 44, HT1080 IDH1KD tx 17%, HT1080-NT tox 16%, ELG1 repair inh inconclusive, DT40 TDP1 no CPT -5% and TDP1 cell CPT 3%.
Screening O=C(CNC(=O)C1CCCCC1)OCC(=O)c1ccc2c(c1)CCC2 returned DT40 TDP1 no CPT -14% and TDP1 cell CPT -22%.
`CCOC(=O)Nc1ccc(S(=O)(=O)NC2CCCCC2)cc1` gave IL1B secr inh 26, HT1080 IDH1KD tx -25%, HT1080-NT tox -18%, ELG1 repair inh -11%, DT40 TDP1 no CPT inconclusive and TDP1 cell CPT inconclusive.
For Cc1noc(C)c1S(=O)(=O)N(C)C[C@@H]1OCc2cnnn2CCCC(=O)N([C@@H](C)CO)C[C@H]1C the results were IL1B secr inh -5, HT1080 IDH1KD tx -1%, HT1080-NT tox 1%, DT40 TDP1 no CPT 3% and TDP1 cell CPT -15%.
O=C(/C=C/c1c(Cl)cccc1Cl)NCCCn1ccnc1 was read as IL1B secr inh -6, HT1080 IDH1KD tx -4%, HT1080-NT tox -8%, DT40 TDP1 no CPT -32% and TDP1 cell CPT 0%.
COc1cc2c(cc1OC)CN(c1ccc([N+](=O)[O-])cc1C#N)CC2 was read as IL1B secr inh inconclusive, HT1080 IDH1KD tx -2%, HT1080-NT tox -16%, ELG1 repair inh inconclusive, DT40 TDP1 no CPT 13µM* and TDP1 cell CPT 21µM*.
`COc1ccc(-c2cn3c(n2)sc2cc(C(=O)NCCCc4ccccc4)ccc23)cc1` gave DT40 TDP1 no CPT -10% and TDP1 cell CPT -23%.
`O=C(CSc1nnnn1C1CCCC1)c1ccc2c(c1)OCCO2` gave IL1B secr inh inconclusive, HT1080 IDH1KD tx -1%[9.24 µM], HT1080-NT tox 1%, ELG1 repair inh inconclusive, DT40 TDP1 no CPT inconclusive and TDP1 cell CPT 21µM*.
For O=C(NC1CCCc2ccccc21)C1CCN(S(=O)(=O)N2CCCCCC2)CC1 (configuration not stated) the results were IL1B secr inh 15, HT1080 IDH1KD tx -6%, HT1080-NT tox -7%, ELG1 repair inh inconclusive, DT40 TDP1 no CPT 18µM* and TDP1 cell CPT 13µM*.
Screening COc1ccc(NS(=O)(=O)c2cccc(C(=O)N3CCN(C(=O)c4ccco4)CC3)c2)cc1 returned IL1B secr inh 41, HT1080 IDH1KD tx -1%, HT1080-NT tox -2%, ELG1 repair inh inconclusive, DT40 TDP1 no CPT -27% and TDP1 cell CPT 9.2µM*.
For S=C(Nc1ccc(Nc2ccccc2)cc1)N1CCN(c2ncccn2)CC1 the results were IL1B secr inh -8, HT1080 IDH1KD tx 5%, HT1080-NT tox 10%, ELG1 repair inh 0%, DT40 TDP1 no CPT -4% and TDP1 cell CPT 0%.

Assay outcomes deposited in PubChem BioAssay by National Center for Advancing Translational Sciences (NCATS).
